Data: ChEMBL document CHEMBL1961873, “Compounds: GSK PKIS; Assays: Nanosyn kinase panel” (2012)

Key:
[1] = molecular target: Protein kinase C gamma type (Homo sapiens) (UniProt P05129); settings: at 1 µM;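 also: each value is an averaged percent inhibition of the enzyme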
[2] = molecular target: T1, Protein kinase C iota type (Homo sapiens) (UniProt P41743); settings: at 0.1 µM
T1 sequence (whole entry): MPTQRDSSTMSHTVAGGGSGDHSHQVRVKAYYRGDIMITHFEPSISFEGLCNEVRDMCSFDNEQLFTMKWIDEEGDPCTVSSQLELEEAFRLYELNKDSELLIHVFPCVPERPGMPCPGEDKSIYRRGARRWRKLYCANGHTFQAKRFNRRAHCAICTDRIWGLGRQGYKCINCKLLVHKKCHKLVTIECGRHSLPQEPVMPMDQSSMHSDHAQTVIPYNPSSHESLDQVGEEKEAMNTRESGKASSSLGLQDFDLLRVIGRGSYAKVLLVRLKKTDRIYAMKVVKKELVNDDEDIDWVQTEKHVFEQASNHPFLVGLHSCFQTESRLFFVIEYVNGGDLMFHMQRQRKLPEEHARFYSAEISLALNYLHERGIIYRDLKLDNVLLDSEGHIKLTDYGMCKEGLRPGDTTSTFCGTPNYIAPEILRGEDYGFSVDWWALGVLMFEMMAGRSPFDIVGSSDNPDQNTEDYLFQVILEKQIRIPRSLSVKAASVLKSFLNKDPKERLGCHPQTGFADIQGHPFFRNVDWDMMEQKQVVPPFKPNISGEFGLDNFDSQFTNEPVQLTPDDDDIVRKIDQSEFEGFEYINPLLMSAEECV

[3] = molecular target: T1, Protein kinase C iota type (Homo sapiens); settings: at 1 µM
[4] = molecular target: Protein kinase C theta type (Homo sapiens) (UniProt Q04759); settings: at 0.1 µM
[5] = molecular target: Protein kinase C theta type (Homo sapiens) (UniProt Q04759); settings: at 1 µM
[6] = molecular target: Protein kinase C beta type (Homo sapiens) (UniProt P05771); settings: at 0.1 µM
[7] = molecular target: Protein kinase C beta type (Homo sapiens) (UniProt P05771); settings: at 1 µM
[8] = molecular target: T2, Serine/threonine-protein kinase D1 (Homo sapiens) (UniProt Q15139); settings: at 0.1 µM
T2 sequence (whole entry): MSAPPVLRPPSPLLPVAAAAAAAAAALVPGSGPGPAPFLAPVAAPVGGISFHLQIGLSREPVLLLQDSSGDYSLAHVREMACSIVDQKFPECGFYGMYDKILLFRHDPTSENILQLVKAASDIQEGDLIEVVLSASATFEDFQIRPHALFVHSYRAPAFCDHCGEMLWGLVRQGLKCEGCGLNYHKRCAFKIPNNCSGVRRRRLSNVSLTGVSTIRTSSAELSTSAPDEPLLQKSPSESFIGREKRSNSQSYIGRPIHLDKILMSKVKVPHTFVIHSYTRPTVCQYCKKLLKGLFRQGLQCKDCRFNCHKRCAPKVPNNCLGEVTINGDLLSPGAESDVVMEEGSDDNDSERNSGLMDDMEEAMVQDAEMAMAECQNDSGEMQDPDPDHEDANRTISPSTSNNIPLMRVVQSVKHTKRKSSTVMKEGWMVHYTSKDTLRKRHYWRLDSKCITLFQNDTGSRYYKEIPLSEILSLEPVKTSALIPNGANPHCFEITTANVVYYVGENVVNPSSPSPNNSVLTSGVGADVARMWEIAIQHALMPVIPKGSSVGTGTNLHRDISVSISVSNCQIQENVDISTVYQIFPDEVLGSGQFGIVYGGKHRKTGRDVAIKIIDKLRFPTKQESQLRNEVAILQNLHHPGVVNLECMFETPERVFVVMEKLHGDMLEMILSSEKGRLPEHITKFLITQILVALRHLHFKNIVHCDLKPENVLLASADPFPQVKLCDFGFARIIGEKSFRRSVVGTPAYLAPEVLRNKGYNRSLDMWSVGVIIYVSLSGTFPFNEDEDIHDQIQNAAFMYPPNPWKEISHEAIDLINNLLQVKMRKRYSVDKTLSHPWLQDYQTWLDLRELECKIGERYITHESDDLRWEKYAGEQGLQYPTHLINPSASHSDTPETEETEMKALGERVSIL

[9] = molecular target: T2, Serine/threonine-protein kinase D1 (Homo sapiens); settings: at 1 µM
[10] = molecular target: T3, Serine/threonine-protein kinase D2 (Homo sapiens) (UniProt Q9BZL6); settings: at 0.1 µM
T3 sequence (whole entry): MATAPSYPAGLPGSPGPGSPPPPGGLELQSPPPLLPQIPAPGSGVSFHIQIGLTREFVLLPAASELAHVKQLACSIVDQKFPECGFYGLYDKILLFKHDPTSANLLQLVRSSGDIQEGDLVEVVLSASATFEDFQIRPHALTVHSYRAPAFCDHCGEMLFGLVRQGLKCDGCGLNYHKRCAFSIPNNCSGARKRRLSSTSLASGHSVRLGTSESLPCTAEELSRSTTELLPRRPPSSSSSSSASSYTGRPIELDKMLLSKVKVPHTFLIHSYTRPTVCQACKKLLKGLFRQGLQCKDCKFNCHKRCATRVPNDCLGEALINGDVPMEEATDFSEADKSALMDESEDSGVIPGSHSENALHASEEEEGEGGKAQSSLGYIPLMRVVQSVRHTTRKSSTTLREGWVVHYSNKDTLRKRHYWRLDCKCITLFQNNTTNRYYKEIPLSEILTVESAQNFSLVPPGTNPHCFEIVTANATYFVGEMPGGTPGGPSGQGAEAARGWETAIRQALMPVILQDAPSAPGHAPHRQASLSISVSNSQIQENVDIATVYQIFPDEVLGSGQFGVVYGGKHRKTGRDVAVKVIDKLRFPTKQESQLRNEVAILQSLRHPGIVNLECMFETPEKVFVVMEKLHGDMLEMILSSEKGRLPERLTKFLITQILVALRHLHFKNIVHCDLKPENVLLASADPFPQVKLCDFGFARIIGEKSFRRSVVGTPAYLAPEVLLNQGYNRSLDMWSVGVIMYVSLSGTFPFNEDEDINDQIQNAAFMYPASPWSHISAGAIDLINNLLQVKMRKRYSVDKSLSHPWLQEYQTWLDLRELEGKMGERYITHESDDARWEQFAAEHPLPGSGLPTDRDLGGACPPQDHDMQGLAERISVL

[11] = molecular target: T3, Serine/threonine-protein kinase D2 (Homo sapiens); settings: at 1 µM
[12] = molecular target: T4, Serine/threonine-protein kinase D3 (Homo sapiens) (UniProt O94806); settings: at 0.1 µM
T4 sequence (whole entry): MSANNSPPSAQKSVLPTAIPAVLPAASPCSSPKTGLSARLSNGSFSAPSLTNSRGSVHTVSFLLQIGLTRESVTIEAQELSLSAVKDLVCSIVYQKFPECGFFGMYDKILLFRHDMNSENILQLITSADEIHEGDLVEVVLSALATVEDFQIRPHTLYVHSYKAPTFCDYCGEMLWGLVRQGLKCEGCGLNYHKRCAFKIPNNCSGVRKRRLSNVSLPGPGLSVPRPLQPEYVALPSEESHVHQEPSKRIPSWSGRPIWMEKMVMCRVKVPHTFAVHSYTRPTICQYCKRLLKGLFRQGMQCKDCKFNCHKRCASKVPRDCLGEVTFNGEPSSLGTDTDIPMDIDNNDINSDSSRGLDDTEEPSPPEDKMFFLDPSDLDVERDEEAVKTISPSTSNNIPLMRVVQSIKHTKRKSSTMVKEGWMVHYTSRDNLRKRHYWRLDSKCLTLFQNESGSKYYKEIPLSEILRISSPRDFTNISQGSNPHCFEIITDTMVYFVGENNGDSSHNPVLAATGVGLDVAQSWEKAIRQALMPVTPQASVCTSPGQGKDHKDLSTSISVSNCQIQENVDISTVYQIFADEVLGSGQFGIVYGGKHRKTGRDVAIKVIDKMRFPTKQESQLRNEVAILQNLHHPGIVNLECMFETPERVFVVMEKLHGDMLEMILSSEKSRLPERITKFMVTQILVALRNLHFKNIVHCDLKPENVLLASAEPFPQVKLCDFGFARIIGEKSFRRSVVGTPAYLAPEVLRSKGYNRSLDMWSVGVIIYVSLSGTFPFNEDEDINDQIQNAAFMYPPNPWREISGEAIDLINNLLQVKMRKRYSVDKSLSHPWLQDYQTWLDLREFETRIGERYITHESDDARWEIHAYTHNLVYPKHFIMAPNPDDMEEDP

[13] = molecular target: T4, Serine/threonine-protein kinase D3 (Homo sapiens); settings: at 1 µM
[14] = molecular target: T5, cGMP-dependent protein kinase 1 (Homo sapiens) (UniProt Q13976); settings: at 0.1 µM
T5 sequence (whole entry): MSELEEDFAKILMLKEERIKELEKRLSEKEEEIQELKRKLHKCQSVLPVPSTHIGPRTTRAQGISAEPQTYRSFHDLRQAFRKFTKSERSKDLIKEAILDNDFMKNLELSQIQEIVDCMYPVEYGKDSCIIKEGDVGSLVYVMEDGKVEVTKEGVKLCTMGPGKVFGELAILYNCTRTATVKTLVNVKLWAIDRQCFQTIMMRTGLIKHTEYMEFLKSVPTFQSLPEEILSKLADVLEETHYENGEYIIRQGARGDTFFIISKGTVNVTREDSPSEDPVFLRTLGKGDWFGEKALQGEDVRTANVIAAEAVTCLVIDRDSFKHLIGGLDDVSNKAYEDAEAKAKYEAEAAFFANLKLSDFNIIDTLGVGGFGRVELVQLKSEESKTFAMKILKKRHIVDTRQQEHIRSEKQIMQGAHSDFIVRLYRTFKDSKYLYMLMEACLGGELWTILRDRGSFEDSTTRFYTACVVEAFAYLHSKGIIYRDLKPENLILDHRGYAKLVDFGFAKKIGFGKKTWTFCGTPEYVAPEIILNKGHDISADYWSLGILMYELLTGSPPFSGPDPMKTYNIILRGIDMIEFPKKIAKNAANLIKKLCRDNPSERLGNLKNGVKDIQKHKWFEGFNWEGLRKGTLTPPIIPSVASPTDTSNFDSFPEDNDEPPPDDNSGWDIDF

[15] = molecular target: T5, cGMP-dependent protein kinase 1 (Homo sapiens); settings: at 1 µM
[16] = molecular target: T6, cGMP-dependent protein kinase 2 (Homo sapiens) (UniProt Q13237); settings: at 0.1 µM
T6 sequence (whole entry): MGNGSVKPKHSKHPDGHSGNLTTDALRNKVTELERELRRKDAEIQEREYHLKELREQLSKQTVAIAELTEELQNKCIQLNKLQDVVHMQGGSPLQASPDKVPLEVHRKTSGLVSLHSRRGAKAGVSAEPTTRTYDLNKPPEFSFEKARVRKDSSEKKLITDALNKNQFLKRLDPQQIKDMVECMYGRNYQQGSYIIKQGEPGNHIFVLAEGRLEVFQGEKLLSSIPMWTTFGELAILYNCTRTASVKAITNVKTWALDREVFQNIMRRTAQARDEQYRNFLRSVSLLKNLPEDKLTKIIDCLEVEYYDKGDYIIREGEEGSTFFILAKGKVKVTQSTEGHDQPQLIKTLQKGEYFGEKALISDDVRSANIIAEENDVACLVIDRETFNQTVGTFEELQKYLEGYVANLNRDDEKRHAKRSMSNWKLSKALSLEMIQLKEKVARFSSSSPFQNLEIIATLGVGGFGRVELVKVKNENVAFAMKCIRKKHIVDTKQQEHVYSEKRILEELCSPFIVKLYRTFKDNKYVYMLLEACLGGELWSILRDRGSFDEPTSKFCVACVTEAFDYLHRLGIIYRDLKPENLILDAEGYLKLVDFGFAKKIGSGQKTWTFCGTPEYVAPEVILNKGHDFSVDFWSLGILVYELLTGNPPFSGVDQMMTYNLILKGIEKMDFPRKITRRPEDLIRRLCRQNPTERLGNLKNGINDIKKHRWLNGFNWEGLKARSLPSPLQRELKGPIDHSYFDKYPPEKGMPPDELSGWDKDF

[17] = molecular target: T6, cGMP-dependent protein kinase 2 (Homo sapiens); settings: at 1 µM
[18] = molecular target: T7, cAMP-dependent protein kinase catalytic subunit PRKX (Homo sapiens) (UniProt P51817); settings: at 0.1 µM
T7 sequence (whole entry): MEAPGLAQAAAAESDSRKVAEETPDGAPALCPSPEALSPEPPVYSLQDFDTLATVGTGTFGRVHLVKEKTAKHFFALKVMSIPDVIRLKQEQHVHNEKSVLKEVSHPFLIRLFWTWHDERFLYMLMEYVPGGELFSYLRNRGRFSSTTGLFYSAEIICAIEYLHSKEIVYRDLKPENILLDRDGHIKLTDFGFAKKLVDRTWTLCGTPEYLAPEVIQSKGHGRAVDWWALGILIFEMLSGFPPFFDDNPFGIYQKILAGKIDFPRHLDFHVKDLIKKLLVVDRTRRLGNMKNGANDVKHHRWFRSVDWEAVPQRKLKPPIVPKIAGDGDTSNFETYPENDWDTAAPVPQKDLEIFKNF

[19] = molecular target: T7, cAMP-dependent protein kinase catalytic subunit PRKX (Homo sapiens); settings: at 1 µM
[20] = molecular target: Rho-associated protein kinase 1 (Homo sapiens) (UniProt Q13464); settings: at 0.1 µM;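 also: values are mean percent inhibition of ROCK1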
Sequence of Rho-associated protein kinase 1 (Homo sapiens) (Q13464 2-1354 limits assumed): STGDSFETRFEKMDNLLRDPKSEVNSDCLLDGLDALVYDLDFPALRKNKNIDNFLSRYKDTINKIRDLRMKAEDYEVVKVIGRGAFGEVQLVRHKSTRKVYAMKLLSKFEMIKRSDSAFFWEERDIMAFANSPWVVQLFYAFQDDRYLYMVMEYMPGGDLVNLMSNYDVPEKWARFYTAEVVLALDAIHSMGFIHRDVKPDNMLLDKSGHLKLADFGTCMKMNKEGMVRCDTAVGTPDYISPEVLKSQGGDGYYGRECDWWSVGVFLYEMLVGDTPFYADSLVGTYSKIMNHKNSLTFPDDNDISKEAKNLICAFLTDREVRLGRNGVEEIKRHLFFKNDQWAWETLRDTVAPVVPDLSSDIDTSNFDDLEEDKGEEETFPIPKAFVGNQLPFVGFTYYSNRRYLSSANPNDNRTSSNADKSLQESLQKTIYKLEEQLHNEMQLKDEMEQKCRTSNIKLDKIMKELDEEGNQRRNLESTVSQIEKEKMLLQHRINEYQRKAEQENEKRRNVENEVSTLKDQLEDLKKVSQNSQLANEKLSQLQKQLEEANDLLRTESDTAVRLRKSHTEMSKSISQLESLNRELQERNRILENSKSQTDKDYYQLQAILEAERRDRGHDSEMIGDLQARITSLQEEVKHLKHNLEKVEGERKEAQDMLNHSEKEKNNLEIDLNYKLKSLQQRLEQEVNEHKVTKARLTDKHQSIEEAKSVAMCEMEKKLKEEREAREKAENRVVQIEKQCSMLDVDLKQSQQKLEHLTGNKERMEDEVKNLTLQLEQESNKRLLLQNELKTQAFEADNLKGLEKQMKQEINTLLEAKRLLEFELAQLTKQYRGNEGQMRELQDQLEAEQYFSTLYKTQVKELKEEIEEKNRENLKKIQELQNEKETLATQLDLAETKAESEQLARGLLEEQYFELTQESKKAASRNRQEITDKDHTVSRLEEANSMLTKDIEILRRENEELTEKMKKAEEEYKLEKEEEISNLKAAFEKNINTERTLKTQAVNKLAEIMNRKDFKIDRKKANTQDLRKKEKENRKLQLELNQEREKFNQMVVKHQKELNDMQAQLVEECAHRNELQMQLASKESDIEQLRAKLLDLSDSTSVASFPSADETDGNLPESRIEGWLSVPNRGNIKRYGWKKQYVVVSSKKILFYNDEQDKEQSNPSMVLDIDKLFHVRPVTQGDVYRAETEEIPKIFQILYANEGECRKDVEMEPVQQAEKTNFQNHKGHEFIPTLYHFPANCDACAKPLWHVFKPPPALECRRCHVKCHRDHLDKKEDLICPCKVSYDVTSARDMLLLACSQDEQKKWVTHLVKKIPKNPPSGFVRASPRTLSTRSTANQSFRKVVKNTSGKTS

Sequence of Protein kinase C beta type (Homo sapiens) (P05771 2-671 limits assumed): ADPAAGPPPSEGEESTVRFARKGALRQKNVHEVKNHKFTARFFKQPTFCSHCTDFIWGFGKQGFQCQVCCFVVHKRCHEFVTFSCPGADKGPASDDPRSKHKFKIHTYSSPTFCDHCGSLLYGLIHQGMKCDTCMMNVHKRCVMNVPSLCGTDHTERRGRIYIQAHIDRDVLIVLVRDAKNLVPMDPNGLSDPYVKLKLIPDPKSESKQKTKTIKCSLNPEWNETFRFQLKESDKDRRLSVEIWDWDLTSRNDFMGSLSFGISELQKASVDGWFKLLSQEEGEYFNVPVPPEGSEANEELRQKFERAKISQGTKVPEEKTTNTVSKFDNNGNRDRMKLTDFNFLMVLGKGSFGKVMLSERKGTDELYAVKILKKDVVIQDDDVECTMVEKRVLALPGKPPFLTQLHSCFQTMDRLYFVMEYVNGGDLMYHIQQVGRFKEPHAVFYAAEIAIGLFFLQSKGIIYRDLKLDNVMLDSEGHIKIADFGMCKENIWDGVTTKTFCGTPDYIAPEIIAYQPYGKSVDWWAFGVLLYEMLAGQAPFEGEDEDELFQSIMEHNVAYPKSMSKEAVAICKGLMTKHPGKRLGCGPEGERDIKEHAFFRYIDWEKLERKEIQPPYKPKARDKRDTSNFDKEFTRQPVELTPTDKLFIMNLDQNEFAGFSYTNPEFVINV
Sequence of Protein kinase C theta type (Homo sapiens) (Q04759 whole entry, looked up): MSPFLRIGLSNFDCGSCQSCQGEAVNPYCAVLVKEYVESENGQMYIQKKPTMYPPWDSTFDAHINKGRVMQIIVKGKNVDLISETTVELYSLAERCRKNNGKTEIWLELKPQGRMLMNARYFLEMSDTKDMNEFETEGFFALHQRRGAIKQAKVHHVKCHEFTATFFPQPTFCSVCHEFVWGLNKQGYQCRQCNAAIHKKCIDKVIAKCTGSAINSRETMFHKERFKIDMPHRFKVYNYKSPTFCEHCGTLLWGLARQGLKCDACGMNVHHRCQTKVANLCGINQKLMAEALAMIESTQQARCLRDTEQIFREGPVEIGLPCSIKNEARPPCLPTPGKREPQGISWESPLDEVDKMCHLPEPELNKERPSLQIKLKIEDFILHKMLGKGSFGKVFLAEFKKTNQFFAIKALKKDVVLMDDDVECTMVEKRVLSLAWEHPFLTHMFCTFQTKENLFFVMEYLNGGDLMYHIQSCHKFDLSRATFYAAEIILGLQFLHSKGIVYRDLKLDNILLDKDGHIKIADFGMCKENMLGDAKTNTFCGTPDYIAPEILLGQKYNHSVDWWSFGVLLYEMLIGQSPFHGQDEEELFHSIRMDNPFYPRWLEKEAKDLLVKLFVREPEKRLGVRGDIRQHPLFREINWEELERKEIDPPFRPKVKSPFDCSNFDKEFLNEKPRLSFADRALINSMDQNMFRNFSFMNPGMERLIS

Structure (SMILES) | inhibition [1] | inhibition [2] | inhibition [3] | inhibition [4] | inhibition [5] | inhibition [6] | inhibition [7] | inhibition [8] | inhibition [9] | inhibition [10] | inhibition [11] | inhibition [12] | inhibition [13] | inhibition [14] | inhibition [15] | inhibition [16] | inhibition [17] | inhibition [18] | inhibition [19] | inhibition [20]
C[C@@H](Oc1cc(-n2cnc3ccc(OCC4CCN(C)CC4)cc32)sc1C(N)=O)c1ccccc1C(F)(F)F | 7.81% | -1.38% | 0.4% | 2.09% | 19.4% | 2.07% | 18.8% | -0.56% | 12.1% | 2.29% | 22.1% | -0.13% | 16.9% | -2.23% | 0.25% | -1.61% | 0.31% | -0.03% | -1.15% | 0.29%
CN(C)C(=O)O[C@@H]1CN[C@@H](C#Cc2cc3ncnc(Nc4ccc(OCc5cccc(F)c5)c(Cl)c4)c3s2)C1 | -0.54% | -1.15% | 0% | -0.8% | -1.63% | 0.88% | 0.87% | 0.32% | 3.71% | 0.79% | 5.06% | 1.06% | 4.35% | -0.86% | 1.64% | 0.46% | 2.7% | -0.77% | -1.92% | -0.58%
N#Cc1cccc(Nc2nccc(-c3cnn4ncccc34)n2)c1 | 31.2% | 0.78% | 1.84% | 3.95% | 14.2% | 6.33% | 30.2% | 7.68% | 49.5% | 7.36% | 46.8% | 10.5% | 54.9% | 10.8% | 50.2% | 4.14% | 25.9% | 1.47% | 2.66% | 1.39%
CS(=O)(=O)Nc1cccc(-c2ccc3c(NC(=O)C4CC4)n[nH]c3c2)c1 | 1.59% | 0.49% | 0.91% | -0.5% | -0.76% | -0.25% | 0.61% | 0.96% | 2.34% | 2.1% | 3.59% | 1.24% | 2.48% | -0.41% | 1.73% | 1.34% | 2.16% | 0.39% | -0.61% | 0.24%
